Data from PubChem BioAssay.
For some assays here: Potency and affinity values are given separately. Calls of active or inactive are those of the source. Entries that show only a call come without a potency. No rule for the calls is given here.

Each compound was assayed against Plasmodium falciparum protein kinase 6 (PK6, PF3D7_1337100) (UniProt Q8IDW1) (assay: PfPK6 kinase inhibitors, biochemical, TCAMS library (AID 1159586)). Conditions: recombinant PfPK6, Kinase-Glo ATP depletion luminescence.
Chain of Plasmodium falciparum protein kinase 6 (PK6, PF3D7_1337100) (Q8IDW1 1-305): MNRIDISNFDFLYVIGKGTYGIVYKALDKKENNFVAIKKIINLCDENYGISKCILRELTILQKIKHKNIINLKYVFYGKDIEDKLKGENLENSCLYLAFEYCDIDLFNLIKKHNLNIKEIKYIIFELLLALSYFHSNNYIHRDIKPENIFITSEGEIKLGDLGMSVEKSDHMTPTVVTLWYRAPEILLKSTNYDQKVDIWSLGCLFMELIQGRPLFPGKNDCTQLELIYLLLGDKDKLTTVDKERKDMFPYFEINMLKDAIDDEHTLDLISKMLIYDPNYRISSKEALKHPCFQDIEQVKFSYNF

Row | Compound | outcome
1 | Oc1c(CNC2CCCCC2)cc(Cl)c2ccccc12 | inactive
2 | Cc1[nH]c(C)c(-c2ccc(Oc3ccc(Cl)c(Cl)c3)cc2)c(=O)c1Br | inactive
3 | CC(C)(C)c1ccc(-c2nc3c(ccc4nc(N)nc(N)c43)[nH]2)cc1 | inactive
4 | Nc1nc(N)c2c(n1)CCc1cc(Br)ccc1-2 | inactive
5 | CCN(C)C(=O)n1ncc2c3c(N)nc(N)nc3ccc21 | inactive
6 | Cc1nc2nc(N)nc(N)c2c(C)c1Cc1ccc(N)cc1 | inactive
7 | Nc1nc(N)c2c(ccc3c2cnn3Cc2cccnc2)n1 | inactive
8 | Cc1[nH]c(C)c(-c2ccc(Oc3cc(Cl)cc(Cl)c3)cc2)c(=O)c1Br | inactive
9 | COc1ccc(OC)c(Cc2c(C)nc3nc(N)nc(N)c3c2C)c1 | inactive
10 | CCCCc1cc(Cc2cnc(N)nc2N)cc(OC)c1OC | inactive
11 | CC(C)c1ccc2c(c1)C(=O)c1ccc(C(=O)O)cc1S2(=O)=O | inactive
12 | CCCCNCCOc1ccc(-c2nc(-c3ccccc3)c(-c3ccccc3)[nH]2)cc1 | inactive
13 | Nc1nc(Cc2ccc(Cl)cc2)nc(Cc2ccc(Cl)cc2)n1 | inactive
14 | Cc1cc(=O)c(-c2ccc(Oc3ccc(OC(F)(F)F)cc3)cc2)c(C)[nH]1 | inactive
15 | CC(C)CNc1nc(N)nc2ccc3c(ccn3CC(C)C)c12 | inactive
16 | CC(=O)Oc1c(Br)c(C)nc(C)c1-c1ccc(Oc2ccc(OC(F)(F)F)cc2)cc1 | inactive
17 | FC(F)(F)c1ccc2c(NCCCNc3ccnc4cc(C(F)(F)F)ccc34)ccnc2c1 | inactive
18 | CCNCCCC(C)Nc1ccnc2cc(Cl)ccc12 (centres undefined) | inactive
19 | CCCN(c1ccc(O)c(CN2CCCCC2)c1)c1ccc([N+](=O)[O-])cn1 | inactive
20 | CCOC(=O)c1c(-c2ccccc2)c(C(=O)OCC)n2ccccc12 | inactive

What follows are compounds tested against Protein kinase 7 (PK7), Plasmodium falciparum 3D7 (PF3D7_0213400) (UniProt Q7YTF7) (assay: inhibition of Plasmodium PK7 catalytic activity – biochemical, TCAMS antimalarial set, Kinase-Glo luminescence (AID 1159587)). Conditions: recombinant PfPK7, Kinase-Glo ATP depletion luminescence.
Chain of Protein kinase 7 (PK7), Plasmodium falciparum 3D7 (PF3D7_0213400) (Q7YTF7 1-343): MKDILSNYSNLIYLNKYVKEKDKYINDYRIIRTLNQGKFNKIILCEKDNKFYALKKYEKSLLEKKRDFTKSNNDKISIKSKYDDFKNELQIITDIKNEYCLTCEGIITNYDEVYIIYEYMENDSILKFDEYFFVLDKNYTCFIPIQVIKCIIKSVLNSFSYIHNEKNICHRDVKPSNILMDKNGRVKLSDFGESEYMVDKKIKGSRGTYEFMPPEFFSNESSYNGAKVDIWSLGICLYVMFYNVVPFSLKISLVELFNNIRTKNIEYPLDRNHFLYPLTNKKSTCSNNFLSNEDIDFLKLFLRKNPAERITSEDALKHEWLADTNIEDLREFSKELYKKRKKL

Row | Compound | outcome
21 | CC(C)(C)c1ccc(Cc2cccc3nc(N)nc(N)c23)cc1 | inactive
22 | CCn1c(O)c(N=NC(=S)N2CCCC2)c2ccccc21 | inactive
23 | CCOC(=O)c1nc2ccc(SC3CCCCC3)cn2c1Br | inactive
24 | CCCCOc1c(CCNCCCCNCCc2cc(OC)c3ccccc3c2OCCCC)cc(OC)c2ccccc12 | inactive
25 | CCOc1cc(Cc2cnc(N)nc2N)ccc1OC | inactive
26 | Cc1nc(N)nc(N)c1-c1ccc(Br)c(Br)c1 | inactive
27 | CCCOc1cc2c(cc1OCCC)C(C=Cc1ccc(Cl)cc1Cl)=NC(C)C2 (centres undefined) | inactive
28 | COc1ccc(OC)c(CC2c3ccc(Br)c(O)c3CCN2C)c1 (centres undefined) | inactive
29 | COc1cc(Cc2cnc3nc(N)nc(N)c3c2C)cc(OC)c1OC | inactive
30 | Cc1nc(NCc2ccccc2)cc(Nc2cc(NCc3ccccc3)nc(C)n2)n1 | inactive
31 | CCc1nc(N)nc(N)c1-c1ccc2c(c1)CCCC2 | inactive
32 | Cc1[nH]c(C)c(-c2ccc(Oc3ccc(Cl)cc3)cc2)c(=O)c1Cl | inactive
33 | Cc1c(C(C)(C)C)ccc2nc(N)nc(N)c12 | inactive
34 | COc1cc(Cc2cnc(N)nc2N)cc(OCCCCNS(=O)(=O)C(F)(F)F)c1OC | inactive
35 | Nc1nc(N)c2cc(Cc3ccc([N+](=O)[O-])cc3)cnc2n1 | inactive
36 | CCC(C)c1cnc2nc(N)nc(N)c2c1C (centres undefined) | inactive
37 | NC(N)=NC(=O)Nc1ccc(Cl)c([N+](=O)[O-])c1 | inactive
38 | CCCc1cc(OC)c(CC2c3cc(O)c(Cl)cc3C(c3ccccc3)CN2C)cc1OC (centres undefined) | inactive
39 | CC1CN=C(c2ccc(NC(=O)Nc3ccc(C4=NCC(C)N4)cc3)cc2)N1 (centres undefined) | inactive
40 | Oc1c(CNC2CCCCC2)cc(Cl)c2ccccc12 | inactive

Row | Compound | outcome
41 | Cc1[nH]c(C)c(-c2ccc(Oc3ccc(Cl)c(Cl)c3)cc2)c(=O)c1Br | inactive
42 | CC(C)(C)c1ccc(-c2nc3c(ccc4nc(N)nc(N)c43)[nH]2)cc1 | inactive
43 | Nc1nc(N)c2c(n1)CCc1cc(Br)ccc1-2 | inactive
44 | CCN(C)C(=O)n1ncc2c3c(N)nc(N)nc3ccc21 | inactive
45 | Cc1nc2nc(N)nc(N)c2c(C)c1Cc1ccc(N)cc1 | inactive
46 | Nc1nc(N)c2c(ccc3c2cnn3Cc2cccnc2)n1 | inactive
47 | Cc1[nH]c(C)c(-c2ccc(Oc3cc(Cl)cc(Cl)c3)cc2)c(=O)c1Br | inactive
48 | COc1ccc(OC)c(Cc2c(C)nc3nc(N)nc(N)c3c2C)c1 | inactive
49 | CCCCc1cc(Cc2cnc(N)nc2N)cc(OC)c1OC | inactive
50 | CC(C)c1ccc2c(c1)C(=O)c1ccc(C(=O)O)cc1S2(=O)=O | inactive
51 | CCCCNCCOc1ccc(-c2nc(-c3ccccc3)c(-c3ccccc3)[nH]2)cc1 | inactive
52 | Nc1nc(Cc2ccc(Cl)cc2)nc(Cc2ccc(Cl)cc2)n1 | inactive
53 | Cc1cc(=O)c(-c2ccc(Oc3ccc(OC(F)(F)F)cc3)cc2)c(C)[nH]1 | inactive
54 | CC(C)CNc1nc(N)nc2ccc3c(ccn3CC(C)C)c12 | inactive
55 | CC(=O)Oc1c(Br)c(C)nc(C)c1-c1ccc(Oc2ccc(OC(F)(F)F)cc2)cc1 | inactive
56 | FC(F)(F)c1ccc2c(NCCCNc3ccnc4cc(C(F)(F)F)ccc34)ccnc2c1 | inactive
57 | CCNCCCC(C)Nc1ccnc2cc(Cl)ccc12 (centres undefined) | inactive
58 | CCCN(c1ccc(O)c(CN2CCCCC2)c1)c1ccc([N+](=O)[O-])cn1 | inactive
59 | CCOC(=O)c1c(-c2ccccc2)c(C(=O)OCC)n2ccccc12 | inactive
